# Source: PMC7862700, “An all-to-all approach to the identification of sequence-specific readers for epigenetic DNA modifications on cytosine”
# Tests used:
# Experiment in all cases: DAPPL (digital affinity profiling via proximity ligation, sequencing); 10 mM Tris-HCl pH 7.5, 50 mM NaCl, 1 mM DTT, 4% glycerol, room temperature, 30 min; GST-TFs on glutathione beads, 16-mer random dsDNA library, 0.1% formaldehyde crosslink after washing; high values mean tight binding
# Conditions in all cases: protein: recombinant; tags: N-terminal GST; dsDNA, one strand shown
# FLI1 = biological target: T1, FLI1 (Homo sapiens, UniProt Q01543 1-452)
# T1 sequence: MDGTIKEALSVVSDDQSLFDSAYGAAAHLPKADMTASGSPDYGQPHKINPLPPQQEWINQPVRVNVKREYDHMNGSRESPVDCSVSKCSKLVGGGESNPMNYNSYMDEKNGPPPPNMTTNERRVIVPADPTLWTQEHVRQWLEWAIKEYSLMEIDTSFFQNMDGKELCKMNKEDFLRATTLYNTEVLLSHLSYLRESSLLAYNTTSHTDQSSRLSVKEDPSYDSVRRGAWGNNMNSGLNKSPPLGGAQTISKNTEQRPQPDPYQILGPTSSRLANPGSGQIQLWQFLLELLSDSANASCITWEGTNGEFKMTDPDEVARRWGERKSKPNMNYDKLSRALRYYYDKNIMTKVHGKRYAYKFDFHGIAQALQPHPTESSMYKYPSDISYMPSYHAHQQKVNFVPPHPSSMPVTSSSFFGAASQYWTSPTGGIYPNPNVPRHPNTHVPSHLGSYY
# Outline: (§1)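 Pools were built from human transcription factors expressed in yeast as GST fusions, captured on glutathione beads and DNA-barcoded, along with a tag-only sample. Incubation with 200 nmole of a 16-mer random double-stranded DNA library lasted 30 min at room temperature in Tris/NaCl/DTT/glycerol buffer, and was followed by washing, 0.1% formaldehyde crosslinking, proximity ligation, PCR amplification and Illumina NextSeq500 sequencing. Binding signal is the quotient of each hexamer's read frequency for a factor and its frequency for the tag-only sample.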
# ELK1 = biological target: T2, ELK1 (Homo sapiens, UniProt P19419 1-428)
# T2 sequence: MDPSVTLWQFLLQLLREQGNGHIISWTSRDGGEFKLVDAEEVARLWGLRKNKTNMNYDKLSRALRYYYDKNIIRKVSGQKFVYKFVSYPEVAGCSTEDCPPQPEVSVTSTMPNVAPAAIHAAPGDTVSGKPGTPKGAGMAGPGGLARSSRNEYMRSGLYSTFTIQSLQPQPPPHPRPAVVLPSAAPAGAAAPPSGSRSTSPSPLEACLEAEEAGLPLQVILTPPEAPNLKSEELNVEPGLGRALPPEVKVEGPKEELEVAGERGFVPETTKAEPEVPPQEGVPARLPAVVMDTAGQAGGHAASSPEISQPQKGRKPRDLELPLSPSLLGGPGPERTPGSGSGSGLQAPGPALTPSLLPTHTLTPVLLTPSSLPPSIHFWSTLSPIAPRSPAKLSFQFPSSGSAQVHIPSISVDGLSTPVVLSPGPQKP
# Outline: as §1
# GABPA = biological target: T3, GABPA (Homo sapiens, UniProt Q06546 1-454)
# T3 sequence: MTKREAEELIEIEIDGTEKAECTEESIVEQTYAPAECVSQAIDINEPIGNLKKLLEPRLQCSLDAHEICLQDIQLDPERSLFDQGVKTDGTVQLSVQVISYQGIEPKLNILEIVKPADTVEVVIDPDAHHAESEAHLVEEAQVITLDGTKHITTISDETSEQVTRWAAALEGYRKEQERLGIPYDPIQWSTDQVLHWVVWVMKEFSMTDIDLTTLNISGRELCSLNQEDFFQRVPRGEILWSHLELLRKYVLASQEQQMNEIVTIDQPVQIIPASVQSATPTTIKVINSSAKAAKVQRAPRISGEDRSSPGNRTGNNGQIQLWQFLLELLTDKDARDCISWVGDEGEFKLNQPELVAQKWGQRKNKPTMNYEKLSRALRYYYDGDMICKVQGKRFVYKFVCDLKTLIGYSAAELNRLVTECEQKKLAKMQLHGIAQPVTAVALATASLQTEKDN
# Outline: as §1
# ERG = biological target: T4, ERG (Homo sapiens, UniProt P11308 1-479)
# T4 sequence: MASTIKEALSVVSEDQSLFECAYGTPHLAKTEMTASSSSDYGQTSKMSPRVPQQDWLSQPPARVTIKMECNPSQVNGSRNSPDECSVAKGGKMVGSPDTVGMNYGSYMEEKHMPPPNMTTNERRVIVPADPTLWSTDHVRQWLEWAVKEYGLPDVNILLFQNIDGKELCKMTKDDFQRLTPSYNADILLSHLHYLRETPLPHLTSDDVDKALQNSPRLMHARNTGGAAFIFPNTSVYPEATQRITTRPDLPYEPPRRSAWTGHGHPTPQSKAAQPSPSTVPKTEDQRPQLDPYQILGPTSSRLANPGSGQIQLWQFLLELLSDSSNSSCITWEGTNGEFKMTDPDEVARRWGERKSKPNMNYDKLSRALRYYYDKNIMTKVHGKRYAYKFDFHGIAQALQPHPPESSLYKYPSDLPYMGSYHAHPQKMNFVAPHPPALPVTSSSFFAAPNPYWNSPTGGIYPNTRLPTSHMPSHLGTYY
# Outline: as §1
# ELF1 = ELF1 (Homo sapiens, UniProt P32519 1-619)
# Outline: as §1
# EHF = biological target: T5, EHF (Homo sapiens, UniProt Q9NZC4 1-300)
# T5 sequence: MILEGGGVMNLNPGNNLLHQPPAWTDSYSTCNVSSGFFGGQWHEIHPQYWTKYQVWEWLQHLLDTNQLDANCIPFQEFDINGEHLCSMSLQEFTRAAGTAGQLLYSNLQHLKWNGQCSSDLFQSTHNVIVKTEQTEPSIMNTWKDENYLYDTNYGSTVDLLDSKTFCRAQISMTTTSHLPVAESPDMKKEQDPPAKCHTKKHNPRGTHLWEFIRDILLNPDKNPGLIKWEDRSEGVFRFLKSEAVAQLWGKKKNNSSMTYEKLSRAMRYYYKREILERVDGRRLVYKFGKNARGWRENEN
# Outline: as §1
# SPI1 = SPI1 (Homo sapiens, UniProt P17947 1-270)
# Outline: as §1
# SPIB = SPIB (Homo sapiens, UniProt Q01892 1-262)
# Outline: as §1
# ELK3 = biological target: T6, ELK3 (Homo sapiens, UniProt P41970 1-407)
# T6 sequence: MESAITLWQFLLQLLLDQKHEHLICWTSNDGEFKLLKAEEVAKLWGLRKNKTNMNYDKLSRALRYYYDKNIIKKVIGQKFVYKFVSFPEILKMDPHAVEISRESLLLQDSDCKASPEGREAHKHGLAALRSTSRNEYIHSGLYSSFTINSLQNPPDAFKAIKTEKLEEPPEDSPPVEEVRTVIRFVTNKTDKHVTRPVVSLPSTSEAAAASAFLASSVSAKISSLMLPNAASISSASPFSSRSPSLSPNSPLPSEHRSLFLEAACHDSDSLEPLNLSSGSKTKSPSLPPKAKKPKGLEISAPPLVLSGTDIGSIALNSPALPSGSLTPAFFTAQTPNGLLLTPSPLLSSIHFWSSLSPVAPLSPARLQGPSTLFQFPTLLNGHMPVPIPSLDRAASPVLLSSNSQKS
# Outline: as §1
# FEV = biological target: T7, FEV (Homo sapiens, UniProt Q99581 1-238)
# T7 sequence: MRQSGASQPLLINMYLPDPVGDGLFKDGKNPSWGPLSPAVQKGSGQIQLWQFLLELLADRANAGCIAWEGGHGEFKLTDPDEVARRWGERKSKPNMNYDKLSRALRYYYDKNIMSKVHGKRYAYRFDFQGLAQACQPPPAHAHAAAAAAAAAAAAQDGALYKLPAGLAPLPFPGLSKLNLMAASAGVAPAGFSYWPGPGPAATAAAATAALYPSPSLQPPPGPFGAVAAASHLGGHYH
# Outline: as §1
# ETV5 = ETV5 (Homo sapiens, UniProt P41161 1-510)
# Outline: as §1
# SPIC = biological target: T8, SPIC (Homo sapiens, UniProt Q8N5J4 1-248)
# T8 sequence: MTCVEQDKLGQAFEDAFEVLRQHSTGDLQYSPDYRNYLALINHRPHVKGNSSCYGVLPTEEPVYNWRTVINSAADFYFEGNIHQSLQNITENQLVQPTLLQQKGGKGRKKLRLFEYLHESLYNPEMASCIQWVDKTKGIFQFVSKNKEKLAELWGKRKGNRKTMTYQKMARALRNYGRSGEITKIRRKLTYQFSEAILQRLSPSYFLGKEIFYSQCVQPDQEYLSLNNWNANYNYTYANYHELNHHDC
# Outline: as §1
# ELF4 = ELF4 (Homo sapiens, UniProt Q99607 1-663)
# Outline: as §1
# ELK4 = biological target: T9, ELK4 (Homo sapiens, UniProt P28324-2 1-405)
# T9 sequence: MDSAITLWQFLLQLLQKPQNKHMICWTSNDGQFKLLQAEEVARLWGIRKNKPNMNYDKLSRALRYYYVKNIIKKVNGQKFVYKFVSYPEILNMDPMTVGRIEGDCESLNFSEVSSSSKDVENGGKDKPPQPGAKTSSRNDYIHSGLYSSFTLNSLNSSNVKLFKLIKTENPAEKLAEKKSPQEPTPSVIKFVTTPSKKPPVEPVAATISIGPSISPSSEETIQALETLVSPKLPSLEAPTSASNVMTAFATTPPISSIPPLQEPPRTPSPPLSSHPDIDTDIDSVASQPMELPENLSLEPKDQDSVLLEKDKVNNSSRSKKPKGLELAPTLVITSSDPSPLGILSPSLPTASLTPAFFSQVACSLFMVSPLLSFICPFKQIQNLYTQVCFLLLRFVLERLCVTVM
# Outline: as §1
# ETV2 = biological target: T10, ETV2 (Homo sapiens, UniProt O00321 1-342)
# T10 sequence: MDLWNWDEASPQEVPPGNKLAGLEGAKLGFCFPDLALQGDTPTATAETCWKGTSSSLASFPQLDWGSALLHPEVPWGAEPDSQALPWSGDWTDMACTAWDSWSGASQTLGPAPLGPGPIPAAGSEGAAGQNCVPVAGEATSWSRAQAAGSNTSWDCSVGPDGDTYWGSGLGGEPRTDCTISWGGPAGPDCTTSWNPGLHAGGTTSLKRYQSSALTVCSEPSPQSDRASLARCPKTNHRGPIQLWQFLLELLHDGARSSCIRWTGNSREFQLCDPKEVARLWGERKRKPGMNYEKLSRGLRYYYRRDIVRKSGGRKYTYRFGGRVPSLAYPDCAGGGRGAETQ
# Outline: as §1
# ELF3 = biological target: T11, ELF3 (Homo sapiens, UniProt P78545 1-371)
# T11 sequence: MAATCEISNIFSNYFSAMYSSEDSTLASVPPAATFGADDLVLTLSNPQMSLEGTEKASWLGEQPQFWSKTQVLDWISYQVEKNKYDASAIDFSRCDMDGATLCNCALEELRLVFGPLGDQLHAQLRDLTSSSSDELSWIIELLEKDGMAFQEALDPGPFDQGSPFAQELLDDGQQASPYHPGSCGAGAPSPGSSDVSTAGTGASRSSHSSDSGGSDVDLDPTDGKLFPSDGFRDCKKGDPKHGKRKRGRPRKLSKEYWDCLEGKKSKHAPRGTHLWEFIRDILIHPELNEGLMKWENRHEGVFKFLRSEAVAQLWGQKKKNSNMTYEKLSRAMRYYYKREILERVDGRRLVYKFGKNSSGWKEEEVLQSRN
# Outline: as §1
# ETV1 = ETV1 (Homo sapiens, UniProt P50549 1-477)
# Outline: as §1
# Chain of SPIB (Q01892 whole entry): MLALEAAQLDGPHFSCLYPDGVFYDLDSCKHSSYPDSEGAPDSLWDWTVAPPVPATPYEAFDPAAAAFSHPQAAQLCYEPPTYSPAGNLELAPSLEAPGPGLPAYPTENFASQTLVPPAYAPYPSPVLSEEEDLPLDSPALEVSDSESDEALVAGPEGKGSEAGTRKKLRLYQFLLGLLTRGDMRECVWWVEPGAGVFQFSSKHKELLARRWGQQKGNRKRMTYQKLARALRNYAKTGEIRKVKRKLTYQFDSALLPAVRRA
# Chain of ELF4 (Q99607 whole entry): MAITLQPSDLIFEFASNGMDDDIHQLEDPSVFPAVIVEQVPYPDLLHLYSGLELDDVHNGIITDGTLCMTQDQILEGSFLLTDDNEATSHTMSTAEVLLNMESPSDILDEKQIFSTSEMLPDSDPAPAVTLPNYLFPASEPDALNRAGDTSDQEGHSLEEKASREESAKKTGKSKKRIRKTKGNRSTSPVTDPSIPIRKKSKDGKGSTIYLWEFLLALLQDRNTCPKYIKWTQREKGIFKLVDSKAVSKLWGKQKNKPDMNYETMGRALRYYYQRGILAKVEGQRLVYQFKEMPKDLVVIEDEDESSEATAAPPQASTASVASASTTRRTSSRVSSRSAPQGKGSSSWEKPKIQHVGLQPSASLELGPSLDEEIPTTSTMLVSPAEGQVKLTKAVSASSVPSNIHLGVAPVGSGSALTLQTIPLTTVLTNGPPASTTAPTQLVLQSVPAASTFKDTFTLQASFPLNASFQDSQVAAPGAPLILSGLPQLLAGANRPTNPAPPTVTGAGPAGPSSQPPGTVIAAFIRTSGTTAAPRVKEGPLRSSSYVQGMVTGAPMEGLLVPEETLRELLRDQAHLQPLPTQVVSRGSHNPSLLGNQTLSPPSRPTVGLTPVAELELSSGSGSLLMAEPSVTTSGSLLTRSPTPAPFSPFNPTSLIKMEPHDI
# Chain of ETV1 (P50549 whole entry): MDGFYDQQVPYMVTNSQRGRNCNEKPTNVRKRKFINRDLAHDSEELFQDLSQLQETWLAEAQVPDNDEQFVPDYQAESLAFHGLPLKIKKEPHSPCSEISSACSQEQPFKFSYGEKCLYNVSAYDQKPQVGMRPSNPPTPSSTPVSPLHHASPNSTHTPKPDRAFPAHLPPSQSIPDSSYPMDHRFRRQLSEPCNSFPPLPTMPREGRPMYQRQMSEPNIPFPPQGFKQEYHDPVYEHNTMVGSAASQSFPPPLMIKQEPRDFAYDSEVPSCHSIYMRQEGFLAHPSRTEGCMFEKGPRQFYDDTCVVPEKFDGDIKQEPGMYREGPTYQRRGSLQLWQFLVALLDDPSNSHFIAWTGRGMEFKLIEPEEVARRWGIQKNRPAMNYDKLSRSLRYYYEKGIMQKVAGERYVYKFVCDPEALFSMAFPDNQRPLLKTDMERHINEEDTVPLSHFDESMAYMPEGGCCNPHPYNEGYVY
# Chain of ETV5 (P41161 whole entry): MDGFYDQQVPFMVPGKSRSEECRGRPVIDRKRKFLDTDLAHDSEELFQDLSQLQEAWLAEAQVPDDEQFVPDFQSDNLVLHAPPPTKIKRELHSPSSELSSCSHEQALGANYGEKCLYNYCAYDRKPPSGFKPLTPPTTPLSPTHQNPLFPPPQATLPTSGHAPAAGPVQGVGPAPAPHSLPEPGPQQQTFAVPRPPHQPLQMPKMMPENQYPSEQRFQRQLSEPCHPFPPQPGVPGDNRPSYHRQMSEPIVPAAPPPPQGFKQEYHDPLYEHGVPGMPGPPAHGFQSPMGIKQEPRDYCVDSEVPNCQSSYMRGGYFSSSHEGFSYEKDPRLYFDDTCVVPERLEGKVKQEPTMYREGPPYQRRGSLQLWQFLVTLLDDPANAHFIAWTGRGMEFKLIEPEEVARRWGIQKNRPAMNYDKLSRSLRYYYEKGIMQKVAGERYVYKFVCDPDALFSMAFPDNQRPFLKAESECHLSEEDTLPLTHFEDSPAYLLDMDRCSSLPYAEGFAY
# Chain of ELF1 (P32519 whole entry): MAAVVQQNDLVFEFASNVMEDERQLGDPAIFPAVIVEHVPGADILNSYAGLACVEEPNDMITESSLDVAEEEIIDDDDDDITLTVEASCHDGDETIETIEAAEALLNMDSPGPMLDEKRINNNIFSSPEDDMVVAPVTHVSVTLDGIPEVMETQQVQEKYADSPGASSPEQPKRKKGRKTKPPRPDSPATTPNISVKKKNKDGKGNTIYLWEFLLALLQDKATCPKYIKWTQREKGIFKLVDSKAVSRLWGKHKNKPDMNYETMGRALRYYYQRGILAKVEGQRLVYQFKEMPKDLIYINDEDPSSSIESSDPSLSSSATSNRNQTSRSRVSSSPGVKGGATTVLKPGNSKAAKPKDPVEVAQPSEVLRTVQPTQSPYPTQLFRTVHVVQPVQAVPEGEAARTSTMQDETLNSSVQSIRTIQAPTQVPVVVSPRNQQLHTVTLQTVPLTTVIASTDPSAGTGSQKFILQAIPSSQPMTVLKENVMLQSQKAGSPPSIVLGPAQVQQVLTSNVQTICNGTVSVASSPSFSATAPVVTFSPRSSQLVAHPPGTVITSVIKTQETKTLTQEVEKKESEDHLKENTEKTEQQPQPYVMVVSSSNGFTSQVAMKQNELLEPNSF
sequence,measurement,setting,value
CGTCAA,binding signal,FLI1,"1.2 fold enrichment (6-mer frequency, TF over GST control)"
same,binding signal,ELK1,"1.15 fold enrichment (6-mer frequency, TF over GST control)"
same,binding signal,GABPA,"1.19 fold enrichment (6-mer frequency, TF over GST control)"
same,binding signal,ERG,"1.11 fold enrichment (6-mer frequency, TF over GST control)"
same,binding signal,ELF1,"1.11 fold enrichment (6-mer frequency, TF over GST control)"
same,binding signal,EHF,"1.12 fold enrichment (6-mer frequency, TF over GST control)"
same,binding signal,SPI1,"1.01 fold enrichment (6-mer frequency, TF over GST control)"
same,binding signal,SPIB,"1.27 fold enrichment (6-mer frequency, TF over GST control)"
same,binding signal,ELK3,"1.06 fold enrichment (6-mer frequency, TF over GST control)"
same,binding signal,FEV,"1.08 fold enrichment (6-mer frequency, TF over GST control)"
same,binding signal,ETV5,"1.08 fold enrichment (6-mer frequency, TF over GST control)"
same,binding signal,SPIC,"1.19 fold enrichment (6-mer frequency, TF over GST control)"
same,binding signal,ELF4,"1.15 fold enrichment (6-mer frequency, TF over GST control)"
same,binding signal,ELK4,"1.12 fold enrichment (6-mer frequency, TF over GST control)"
same,binding signal,ETV2,"1.2 fold enrichment (6-mer frequency, TF over GST control)"
same,binding signal,ELF3,"1.2 fold enrichment (6-mer frequency, TF over GST control)"
same,binding signal,ETV1,"1.12 fold enrichment (6-mer frequency, TF over GST control)"
CGTAAC,binding signal,FLI1,"1.19 fold enrichment (6-mer frequency, TF over GST control)"
same,binding signal,ELK1,"1.12 fold enrichment (6-mer frequency, TF over GST control)"
same,binding signal,GABPA,"1.17 fold enrichment (6-mer frequency, TF over GST control)"
same,binding signal,ERG,"1.07 fold enrichment (6-mer frequency, TF over GST control)"
same,binding signal,ELF1,"1.11 fold enrichment (6-mer frequency, TF over GST control)"
same,binding signal,EHF,"1.16 fold enrichment (6-mer frequency, TF over GST control)"
same,binding signal,SPI1,"1.08 fold enrichment (6-mer frequency, TF over GST control)"
same,binding signal,SPIB,"1.16 fold enrichment (6-mer frequency, TF over GST control)"
same,binding signal,ELK3,"1.07 fold enrichment (6-mer frequency, TF over GST control)"
same,binding signal,FEV,"1.09 fold enrichment (6-mer frequency, TF over GST control)"
same,binding signal,ETV5,"1.1 fold enrichment (6-mer frequency, TF over GST control)"
same,binding signal,SPIC,"1.27 fold enrichment (6-mer frequency, TF over GST control)"
same,binding signal,ELF4,"1.23 fold enrichment (6-mer frequency, TF over GST control)"
same,binding signal,ELK4,"1.13 fold enrichment (6-mer frequency, TF over GST control)"
same,binding signal,ETV2,"1.12 fold enrichment (6-mer frequency, TF over GST control)"
same,binding signal,ELF3,"1.18 fold enrichment (6-mer frequency, TF over GST control)"
same,binding signal,ETV1,"1.13 fold enrichment (6-mer frequency, TF over GST control)"
